Among all 1,200 compounds or so, fewer than 10 were called active. The call rests on the fitted dose curve; in most records, active means well fitted curve in the direction sought with a large enough effect; inconclusive means small, poorly fitted or top-dose-only effect, or another doubt; inactive means no such curve, though single readings can be large or run the other way. Not all results are given here. Residues, ends and D or L forms follow the SMILES beside them.
target: Transcriptional regulator ERG (Homo sapiens) (UniProt P11308); assay: qHTS for Small Molecule Inhibitors of the ERG Ets/DNA interaction: TR assay against cherry picks; settings: ERG Ets domain-DNA fluorescence polarization, Texas red probe; series mostly up to 154 µM
Text: The Ets family of proteins is a family of ~30 conserved transcription factors defined by the presence of an ~85 amino acid domain referred to as the Ets domain, which mediates sequence-specific DNA binding to a core DNA element GGAA/T.The Ets family member ERG has been linked to several neoplasms. […] More extensive studies of the effects of over-expression of ERG in prostate cells have recently been carried out and have shown that over-expression of ERG results in increased invasion. […] We will carry out a high throughout screen to identify inhibitors of the interaction between ERG and DNA using a fluorescence polarization (FP) assay with a His-tagged ERG Ets domain and fluorescently-labeled DNA probes to develop small molecule inhibitors of this interaction as probes to test this hypothesis and lay the groundwork for the development of targeted therapies against ERG. This is the confirmation against the cherry picks in theprimary screening assay. NIH Molecular Libraries Probe Production Network [MLPCN] NIH Chemical Genomics Center [NCGC] Grant: NS066464 PI Name: John Bushweller, University of Virgina
1.5 ul of protein solution (1 uM ERG domain in 300mM KCl, 50mM Tris-HCl, 1mM EDTA, 1mM DTT, pH 7.5); 20 nl Control plate and compound library plate; 1.5 ul mixture of 5 nM Fluorescein-DNA and 100nM Texas-615-DNA solution in same buffer as above solution; measure fluorescence polarization sequentially for fluorescein (Excitation = 480 nm, Emission = 535s, 535p nm) and Texas red (Excitation = 555 nm, Emission = 632s, 632p nm).

Sequence of Transcriptional regulator ERG (Homo sapiens) (P11308 whole entry, looked up, the tested form may be a part): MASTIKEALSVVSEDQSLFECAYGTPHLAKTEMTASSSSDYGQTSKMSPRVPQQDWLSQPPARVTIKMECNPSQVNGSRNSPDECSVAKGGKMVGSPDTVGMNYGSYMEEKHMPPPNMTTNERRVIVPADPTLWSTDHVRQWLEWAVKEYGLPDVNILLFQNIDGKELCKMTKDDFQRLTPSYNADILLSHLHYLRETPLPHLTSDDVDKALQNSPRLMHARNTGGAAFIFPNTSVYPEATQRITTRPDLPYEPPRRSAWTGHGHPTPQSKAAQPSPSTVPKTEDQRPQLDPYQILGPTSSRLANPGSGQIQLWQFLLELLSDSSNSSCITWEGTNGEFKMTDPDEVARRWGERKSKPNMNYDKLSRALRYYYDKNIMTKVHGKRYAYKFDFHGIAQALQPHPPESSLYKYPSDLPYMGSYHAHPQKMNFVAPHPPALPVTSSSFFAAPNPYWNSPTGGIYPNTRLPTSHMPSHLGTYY

Q: Which outcome does the source give for Cc1ccccc1OCc1nnc(SCC(=O)Nc2ccc(N3CCOCC3)c(Cl)c2)n1C here?
A: inactive

Q: With O=C(O)c1cc(O)c2c(c1)[C@H]([C@H]1c3cc(C(=O)O)cc(O)c3C(=O)c3c(O[C@@H]4O[C@H](CO)[C@@H](O)[C@H](O)[C@H]4O)cccc31)c1cccc(OC3O[C@H](CO)[C@@H](O)[C@H](O)[C@H]3O)c1C2=O (some centres not stated) as the molecule, how does the outcome read?
A: inactive

Q: With COc1ccccc1CN(C)C(=O)C(NC(=O)Cc1cccc2ccccc12)C(C)C (configuration not stated) as the molecule, how does the outcome read?
A: inactive

Q: For O=C(CN1C=NS(=O)(=O)c2ccccc21)Nc1ccc(Br)cc1, which outcome is on record?
A: inactive

Q: Cc1ccc(S(=O)(=O)NCC(=O)N(CC(=O)NCC2CCCO2)c2cccc(F)c2)cc1 (configuration not stated) was tested. Which outcome did it give?
A: inactive

Q: Which outcome does the source give for Clc1ccc(SCc2nc3ccccc3[nH]2)cc1 here?
A: inactive

Q: For CCc1n[nH]c(=S)n1/N=C/c1ccc(N(C)c2ccccc2)cc1, which outcome is on record?
A: inactive

Q: CNC(=O)c1cccc(-n2c(C)nc3cccnc32)c1C was tested. Which outcome did it give?
A: inactive

Q: Which outcome does the source give for Cc1ccc(/C=C2\SC(N3CCCCC3)=NC2=O)cc1 here?
A: inactive

Q: CCc1cccc(NC(=O)C2CCCN(S(=O)(=O)c3ccc4[nH]c(=O)ccc4c3)C2)c1 (configuration not stated) was tested. Which outcome did it give?
A: inactive

Q: With COc1ccc(-c2ccc(SCC(=O)NCc3ccc4c(c3)OCO4)nn2)cc1OC as the molecule, how does the outcome read?
A: inactive

Q: For C=CCn1c(=O)[nH]c2cc(C(=O)N3CC=C(c4ccccc4)CC3)ccc2c1=O, which outcome is on record?
A: inactive

Q: How did the outcome turn out when COc1ccccc1CNC(=O)CCNC(=O)C1CCN(S(=O)(=O)c2ccccc2)CC1 was run?
A: inactive

Q: Oc1ccc(Nc2ccc3ccccc3c2)cc1 was tested. Which outcome did it give?
A: inactive

Q: Which outcome does the source give for Cc1ccc(OCC(=O)OCC(=O)c2ccccc2)cc1C here?
A: inactive

Q: CC(C)N1CCC(N2CCN(Cc3cccc4nonc34)CC2CCO)CC1 (configuration not stated) was tested. Which outcome did it give?
A: inactive

Q: O=C(O)CNC(=O)/C(=C\c1ccc2c(c1)OCO2)NC(=O)c1ccc(Br)cc1 was tested. Which outcome did it give?
A: inactive

Q: O=C(COc1coc(CN2CCCc3ccccc32)cc1=O)Nc1cccc([N+](=O)[O-])c1 was tested. Which outcome did it give?
A: inactive

Q: With COc1cccc(CC2(CO)CCN(S(=O)(=O)N(C)C)CC2)c1 as the molecule, how does the outcome read?
A: inactive

Q: CCOc1cc(C2c3c(oc4ccccc4c3=O)C(=O)N2Cc2ccc(OC)cc2)ccc1O (configuration not stated) was tested. Which outcome did it give?
A: inactive

Q: For Cc1cccc(-c2oc3ccccc3c2-c2ccc3c(c2)OCO3)c1, which outcome is on record?
A: inactive

Q: With Cc1ncc([N+](=O)[O-])n1CC(=O)N/N=C/c1ccc(F)cc1 as the molecule, how does the outcome read?
A: inactive

Q: Cc1ccc(C(=O)Nc2ccc(C(=O)N/N=C/c3c[nH]c4ccccc34)cc2)cc1 was tested. Which outcome did it give?
A: inactive

Q: Cc1ccc(/C=C2\Sc3ccccc3C2=O)s1 was tested. Which outcome did it give?
A: inactive

Q: COc1ccc([C@@H](NC(=O)OC(C)(C)C)C(=O)OC(C)(C)C)cc1 was tested. Which outcome did it give?
A: inactive

Q: O=c1ccc(-c2ccc(S(=O)(=O)Nc3cccc(Br)c3)o2)n[nH]1 was tested. Which outcome did it give?
A: inactive

Q: For Nn1c(Cc2ccccc2)nc2sc3c(c2c1=O)CCC3, which outcome is on record?
A: inactive

Q: CCCN(CCC)Cc1c(C(=O)N/N=C/c2cccs2)nnn1-c1nonc1N was tested. Which outcome did it give?
A: inactive

Q: Which outcome does the source give for Cn1c(CNC(=O)CNC(=O)c2ccc(C(C)(C)C)cc2)cc(=O)n(C)c1=O here?
A: inactive

Q: C/C(=N\Nc1ccc(C#N)cc1[N+](=O)[O-])c1ccc(C)o1 was tested. Which outcome did it give?
A: inactive

Q: With CC(=O)Nc1ccc(NC(=O)C(C)OC(=O)C2CCN(S(=O)(=O)c3ccc4c(c3)OCCO4)CC2)cc1 (configuration not stated) as the molecule, how does the outcome read?
A: inactive

Q: CCS(=O)(=O)N1CCC(C(=O)OCC(=O)c2ccc(Br)cc2)CC1 was tested. Which outcome did it give?
A: inactive

Q: With Cn1c(SCC(=O)N2CCN(C(=O)c3ccco3)CC2)nnc1-c1ccc(NS(C)(=O)=O)cc1 as the molecule, how does the outcome read?
A: inactive

Q: Which outcome does the source give for CCOC(=O)N1CCC(NC(=O)Cc2ccccc2)CC1 here?
A: inactive

Q: CC(=O)NC(Cc1ccccc1)C(=O)NC(Cc1ccccc1)C(=O)O (stereo not drawn) (Ac-Phe-Phe-OH; configuration not given here) was tested. Which outcome did it give?
A: inactive

Q: How did the outcome turn out when COc1ccccc1C(=O)Nn1c(-c2cccs2)nc2ccccc2c1=O was run?
A: inactive

Q: How did the outcome turn out when Cc1c(OC(C(=O)O)c2ccccc2)ccc2c(-c3ccccc3)cc(=O)oc12 (configuration not stated) was run?
A: inactive

Q: For COc1cc(C(=O)Cc2nc3ccccc3n2C)cc(OC)c1OC, which outcome is on record?
A: inactive

Q: How did the outcome turn out when CC(=O)Nc1ccc(NC(=O)Nc2ccc(C)cc2C)cc1 was run?
A: inactive

Q: For CCOc1ccc(N/C(SCc2cccc([N+](=O)[O-])c2)=C(/C#N)C(N)=O)cc1, which outcome is on record?
A: inactive

Q: For CC(C)(C)SC(=O)CC1NS(=O)(=O)OC2CCCCC12 (configuration not stated), which outcome is on record?
A: inactive

Q: How did the outcome turn out when Cc1cccn2c(=O)cc(COc3ccc(NC(=O)C(C)C)cc3)nc12 was run?
A: inactive

Q: With CCc1nnc2c(N3CCN(c4cccc(C(F)(F)F)c4)CC3)nc3ccccc3n12 as the molecule, how does the outcome read?
A: inactive

Q: For COC(=O)c1ccc2c(=O)n(CCN3CCOCC3)c(SCC(=O)Nc3ccc(OC)cc3OC)nc2c1, which outcome is on record?
A: inactive

Q: How did the outcome turn out when COc1ccc(S(=O)(=O)N2CCc3ccccc32)cc1C(=O)N(CC(C)C)C1CCS(=O)(=O)C1 (configuration not stated) was run?
A: inactive

Q: How did the outcome turn out when FC(F)(F)COc1cc(-c2nnc(SCc3ccccc3)n2Cc2ccco2)cc(OCC(F)(F)F)n1 was run?
A: inactive

Q: How did the outcome turn out when N/C(=N\c1nc2ccccc2o1)NC(=O)c1cccc(Br)c1 was run?
A: inactive

Q: Which outcome does the source give for Cc1ccccc1OCC(=O)Nc1ccc2[nH]ncc2c1 here?
A: inactive

Q: Which outcome does the source give for CCN1CCN(CCCN(Cc2cccs2)C(=S)Nc2ccccc2C)CC1 here?
A: inactive

Q: With Nc1ccc2nc3c(=O)n(CCc4ccccc4)c(=O)[nH]c3nc2c1 as the molecule, how does the outcome read?
A: inactive

Q: How did the outcome turn out when CCOC(=O)C1=C(C)N(C[C@@H]2CC[C@@H](Cc3ccc(-c4ccccc4)cc3)O2)C(=O)NC1c1ccc([N+](=O)[O-])cc1 (some centres not stated) was run?
A: inactive

Q: COc1cc(/C=C/C(=O)OCC(=O)NC(=O)NC2CCCCC2C)ccc1OC(F)F (configuration not stated) was tested. Which outcome did it give?
A: inactive

Q: Which outcome does the source give for O=S(=O)(NCCC1=CCCCC1)c1ccc(OC(F)(F)F)cc1 here?
A: inactive

Q: CCN1C(=O)CSc2ccc(C(=O)NC3CCCCC3)cc21 was tested. Which outcome did it give?
A: inactive

Q: With COc1ccc(C2(C(=O)Nc3ccc(OC)cc3OC)CCCC2)cc1 as the molecule, how does the outcome read?
A: inactive

Q: CC1COc2ccccc2N1S(=O)(=O)c1ccc(Cl)cc1 (configuration not stated) was tested. Which outcome did it give?
A: inactive

Q: With CCOC(=O)C1CCN(C(=O)c2cccc(S(=O)(=O)N3CCCc4ccccc43)c2)CC1 as the molecule, how does the outcome read?
A: inactive

Q: With O=C(Nc1cc2c(cc1Cl)-c1ccc([N+](=O)[O-])cc1C2=NO)C(F)(F)F as the molecule, how does the outcome read?
A: inactive

Q: Which outcome does the source give for CC(C)C(C(=O)O)N1CCS(=O)(=O)CC1 (configuration not stated) here?
A: inactive

Q: For CCN(CC)c1ccc2cc(-c3nc(-c4cc(OC)c(OC)c(OC)c4)no3)c(=O)oc2c1, which outcome is on record?
A: inactive

Q: With CCOC(=O)c1ccc(NC(=O)c2cn(-c3ccccc3)nc2-c2ccc(OC)c(OC)c2)cc1 as the molecule, how does the outcome read?
A: inactive

Q: With CC(OC(=O)C1CCN(S(=O)(=O)c2ccccc2C(F)(F)F)CC1)C(=O)N(C)Cc1ccccc1 (configuration not stated) as the molecule, how does the outcome read?
A: inactive

— PubChem BioAssay AID651803 (National Center for Advancing Translational Sciences (NCATS), 2012)
